Source: PubChem (National Center for Advancing Translational Sciences (NCATS))
PI5P4Ka inh: qHTS for Inhibitors of phosphatidylinositol 5-phosphate 4-kinase (PI5P4K); PI5P4Kalpha enzyme, ADP-Glo luminescence, 60 min; stronger effect = lower value; max response, %; 330,000 compounds, 1.2% hits; AID 652105, 2013; active = max response of -50% or lower; inconclusive = between -30% and -50%; inactive = -30% or higher; note: value at the top dose of about 77 µM
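Reactions run in 0.038 M HEPES pH 7.4, 0.28 mM EGTA, 0.1% CHAPS and 5% DMSO, with PI5P4Kalpha, substrate, compound and 5 microM ATP final, one hour at room temperature. Readout is ADP-Glo luminescence.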
PI4K2A block: qHTS for small molecular inhibitors of PI4K2A. 420,000 compounds, 0.13% hits. Phosphatidylinositol 4-kinase type 2-alpha (Homo sapiens), Q9BTU6. purified PI4K2A, ADP-Glo luminescence, 1 h; stronger effect = lower value. activity change, negative = inhibition, % at 76.9 µM; in the data active = activity change below about -50%; inconclusive = mostly about -30% to -49%
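In this quantitative HTS, ADP production by PI4K2A was quantified luminescently after 1 h at ambient temperature; 100 microM adenosine served as plate-quality control.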
POLB inh: qHTS Assay for Inhibitors of DNA Polymerase Beta; P06746; Pol beta primer extension/strand displacement, fluorescence kinetic; Potency, µM (top dose mostly 114 µM), most hits filed as inhibitors; 340,000 compounds, 1.3% hits; AID 485314, 2010
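Pol beta (10 nM) and compounds were preincubated 15 min at room temperature, then 50 nM substrate (final) started primer extension/strand displacement. Reads were taken at 0 and 10 min; concentration-response data were fitted to a four-parameter Hill equation.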
Pol iota inh: qHTS for Inhibitors of Polymerase Iota; DNA polymerase iota (Homo sapiens), Q9UNA4; 390,000 compounds, 1% hits; Pol iota fluorescent replication assay, 10 min; Potency, µM (series often up to 115 µM), most hits filed as inhibitors
Target sequence (Q9UNA4 whole entry, looked up): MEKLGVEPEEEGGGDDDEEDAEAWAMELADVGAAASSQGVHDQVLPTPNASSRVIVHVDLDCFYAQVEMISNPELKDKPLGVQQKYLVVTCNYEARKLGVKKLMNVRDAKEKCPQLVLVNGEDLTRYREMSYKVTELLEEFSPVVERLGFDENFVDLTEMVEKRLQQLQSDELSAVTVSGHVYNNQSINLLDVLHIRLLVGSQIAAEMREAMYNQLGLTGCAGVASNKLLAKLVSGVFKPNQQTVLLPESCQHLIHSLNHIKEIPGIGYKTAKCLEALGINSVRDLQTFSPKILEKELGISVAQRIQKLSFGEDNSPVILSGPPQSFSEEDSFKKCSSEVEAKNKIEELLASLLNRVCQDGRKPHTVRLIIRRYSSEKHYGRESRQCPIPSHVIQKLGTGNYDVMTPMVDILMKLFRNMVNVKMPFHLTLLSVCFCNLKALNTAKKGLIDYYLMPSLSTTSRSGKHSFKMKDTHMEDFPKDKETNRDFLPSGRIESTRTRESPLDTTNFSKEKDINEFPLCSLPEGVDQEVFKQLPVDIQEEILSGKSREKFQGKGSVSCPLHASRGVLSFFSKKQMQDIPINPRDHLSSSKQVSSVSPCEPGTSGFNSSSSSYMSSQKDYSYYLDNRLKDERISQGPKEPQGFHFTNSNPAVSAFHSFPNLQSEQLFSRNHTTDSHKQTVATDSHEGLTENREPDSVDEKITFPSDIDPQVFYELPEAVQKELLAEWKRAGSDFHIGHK
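Fluorescent replication assay read twice, at 0 min and 10 min after adding 50 nM (final) substrate. Enzyme (10 nM) and compounds were first incubated 15 min at room temperature; enzyme-free buffer wells were negative controls.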
Pol kappa inh-1: qHTS for Inhibitors of Polymerase Kappa. Potency, µM (doses to about 107 µM), hits mostly inhibitors. AID 588579, 2011. DNA polymerase kappa (Homo sapiens), Q9UBT6. purified Pol kappa, fluorescent DNA synthesis assay, 10 min. 400,000 compounds, 0.53% hits
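Readout: fluorescence, taken kinetically at 0 and 10 min. Conditions: 10 nM Pol kappa, 15 min RT compound preincubation, 50 nM substrate final. Controls: enzyme-free buffer wells.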
Pol eta inh-1: qHTS for Inhibitors of Polymerase Eta | 390,000 compounds, 1.2% hits | recombinant Pol eta, fluorescent DNA replication assay | DNA polymerase eta (Homo sapiens), Q9Y253 | Potency, µM (highest dose often 114 µM), usual class: inhibitors | AID 588591, 2011
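Pol eta at 10 nM preincubated with compounds 15 min at room temperature; reaction started with fluorescent substrate (50 nM final) and read kinetically at 0 and 10 min.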
PGK validate: qHTS for inhibitors of Phosphogylcerate Kinase: Hit Validation Screen; shares compounds with Pol kappa inh-1; TbPGK coupled GAPDH assay, Kinase-Glo luminescence; Potency, µM (highest dose often 57.5 µM), hits mostly inhibitors; 500 compounds, 79% hits; AID 686980, 2013; note: nearly all actives have a fitted effect of over 65% in size
Pol iota confirm: qHTS for Inhibitors of Polymerase Iota: Confirmatory Assay for Cherry-picked Compounds; shares compounds with Pol kappa inh-1; Pol iota primer extension, TAMRA/BHQ fluorescence; Potency, µM, usual class: inhibitors; 1,500 compounds, 77% hits
GALK confirm: Confirmation Assay for Inhibitors of Human Galactokinase (GALK); purified GALK, Kinase-Glo ATP depletion luminescence; 150 compounds, 70% hits; Potency, µM (top dose mostly 115 µM), actives largely listed as inhibitors; AID 2015, 2009; shares compounds with Pol eta inh-1
GALK redox cs: Confirmatory Assay for Inhibitors of Human Galactokinase (GALK): Phenol-HRP redox assay counterscreen; shares compounds with Pol eta inh-1; Phenol red-HRP H2O2 redox cycling, absorbance 600 nm; Potency, µM (titrated, usually from 115 µM), hits mostly inhibitors; 150 compounds, 40% hits
HEK293 tox: Secondary Assay for Inhibitors of Human Galactokinase (GALK): HEK-293 Cell Viability Assay; AID 2547, 2010; Potency, µM (highest dose often 46.1 µM), usual class: inhibitors; HEK-293 viability, ATP luminescence (CellTiter-Glo), 24/48 h; 170 compounds, 10% hits; shares compounds with Pol eta inh-1
Pol kappa inh-2: qHTS for Inhibitors of Polymerase Kappa: Confirmatory Assay for Cherry-picked Compounds | purified Pol-kappa, fluorescent strand-displacement substrate | 920 compounds, 76% hits | shares compounds with Pol eta inh-1 | Potency, µM, usual class: inhibitors
Pol eta inh-2: qHTS for Inhibitors of Polymerase Eta: Confirmatory Assay for Cherry-picked Compounds; Pol eta primer extension, TAMRA/BHQ fluorescence, 10 min; 2,600 compounds, 64% hits; AID 720502, 2013; shares compounds with Pol eta inh-1; Potency, µM, hits mostly inhibitors
Each line names hits and unclear results; the compound was inactive in the other large screens (follow-up assays come after a bar, where shown). Compounds with a hit are over-represented: about 2.8% of the library has one in this group of screens. Unless noted, calls come from the whole dose curve; as a rule, active = well fitted curve in the direction sought with a large enough effect; inconclusive = small, poorly fitted or top-dose-only effect, or another doubt; inactive = no such curve, though single readings can be large; an effect the other way counts as inactive or inconclusive.

CC1=NN(c2ccccc2)C(=O)C1/C=C1\NC(=S)NC1=O (stereo not drawn)	PI5P4Ka inh -74, Pol iota inh inconclusive, Pol kappa inh-1 25µM, Pol eta inh-1 3.2µM | Pol iota confirm 47 | Pol kappa inh-2 7.5 | Pol eta inh-2 24
Oc1ccc2ccccc2c1C=NC12CN3CCN(CN(C3)C1)C2	PI4K2A block inconclusive, Pol iota inh 20µM, Pol eta inh-1 20µM | Pol iota confirm inconclusive | Pol eta inh-2 inconclusive
COc1ccc(/C=N/NC(=O)c2cc(O)c(O)c(O)c2)cc1Cn1cc([N+](=O)[O-])cn1	PI5P4Ka inh -59, POLB inh 0.56µM, Pol iota inh 3.2µM, Pol kappa inh-1 4µM, Pol eta inh-1 2.8µM | PGK validate inconclusive | Pol iota confirm 8.4 | Pol eta inh-2 15
Cc1ccc2nc(N3C(=O)C(O)=C(C(=O)c4ccco4)C3c3cccs3)sc2c1 (stereo not drawn)	Pol iota inh inconclusive (no result: PI5P4Ka inh)
CCC1=NN2C(=N)/C(=C\c3ccc(OCc4cc(=O)n5nc(CC)sc5n4)c(OC)c3)C(=O)N=C2S1	PI5P4Ka inh -71, POLB inh 4.5µM, Pol iota inh inconclusive, Pol kappa inh-1 32µM, Pol eta inh-1 8.9µM | Pol iota confirm 19 | Pol eta inh-2 17
Cn1c(=O)c(-c2cc(F)cc(F)c2)nc2cnc(N3CCNCC3)nc21	none (no result: PI5P4Ka inh, PI4K2A block, POLB inh, Pol iota inh, Pol eta inh-1)
CC(=O)Nc1sc2c(c1-c1nc3ccccc3s1)CCN(C(C)=O)C2	none (no result: PI5P4Ka inh, POLB inh, Pol iota inh, Pol kappa inh-1, Pol eta inh-1)
Oc1ccc(/C=N/N=C(c2ccccc2)c2ccccc2)c(O)c1O	PI5P4Ka inh inconclusive, POLB inh 2.8µM, Pol iota inh inconclusive, Pol kappa inh-1 inconclusive, Pol eta inh-1 3.2µM | Pol iota confirm 11 | Pol eta inh-2 43
O=C(N/N=C/c1ccc(-c2cccc([N+](=O)[O-])c2)o1)c1cccs1	none
CC(=O)Nc1nnc(SCc2cc(=O)c3cc(C)ccc3[nH]2)s1	POLB inh 40µM, Pol iota inh 79µM, Pol eta inh-1 50µM (no result: PI5P4Ka inh) | Pol iota confirm 67 | Pol kappa inh-2 17 | Pol eta inh-2 inconclusive
C/C=C(\C)C(=O)NCCN1C2=NC[C@H](Cc3ccc(O)cc3)N2C[C@H]1Cc1ccc(O)cc1	none
O=C(O)CSc1cc(NS(=O)(=O)c2cccc([N+](=O)[O-])c2)c2ccccc2c1O	PI4K2A block inconclusive, POLB inh 79µM, Pol iota inh 3.2µM, Pol kappa inh-1 inconclusive, Pol eta inh-1 22µM | Pol iota confirm 27 | GALK confirm 33µM | GALK redox cs 21µM | HEK293 tox inactive | Pol eta inh-2 27
CCc1nn2c(=O)cc(COc3ccc(/C=C4\C(=N)N5N=C(CC(C)C)SC5=NC4=O)cc3)nc2s1	POLB inh inconclusive, Pol iota inh inconclusive, Pol eta inh-1 inconclusive | Pol iota confirm 75 | Pol eta inh-2 76
O=C(COC(=O)c1c2c(nc3ccccc13)/C(=C\c1ccco1)CC2)NC1CCCC1	PI5P4Ka inh -55, PI4K2A block inconclusive, Pol iota inh 6.3µM, Pol kappa inh-1 22µM, Pol eta inh-1 3.5µM (no result: POLB inh) | Pol iota confirm 19 | Pol kappa inh-2 12 | Pol eta inh-2 27
CCc1nnc(NC(=O)c2sc3nc4cc(C)ccc4cc3c2N)s1	Pol eta inh-1 89µM (no result: PI5P4Ka inh) | Pol iota confirm 42 | Pol eta inh-2 67
O=c1c(-c2c(O)cc(O)c3c(=O)cc(-c4ccc(O)cc4)oc23)c(-c2ccc(O)cc2)oc2cc(O)cc(O)c12	PI5P4Ka inh -83, PI4K2A block inconclusive, POLB inh 3.2µM, Pol iota inh 7.9µM, Pol kappa inh-1 35µM, Pol eta inh-1 3.5µM | Pol iota confirm 42 | Pol eta inh-2 43
O=C(Cn1cc(C(=O)c2ccco2)c2ccccc21)Nc1ccccc1C(F)(F)F	none (no result: PI5P4Ka inh)
Cc1ccc(Sc2ccc(/C=C3/C(=O)NN(c4ccccc4)C3=O)o2)cc1	PI5P4Ka inh inconclusive, POLB inh inconclusive, Pol kappa inh-1 inconclusive, Pol eta inh-1 22µM | Pol iota confirm 67 | Pol kappa inh-2 24 | Pol eta inh-2 inconclusive
CCOc1ccc(-c2cc3c(=O)n(CC(=O)NCc4ccccc4)ccn3n2)cc1	POLB inh inconclusive (no result: PI5P4Ka inh, Pol eta inh-1)
N#Cc1c(-c2ccco2)cc(-c2ccccc2)[nH]c1=O	POLB inh inconclusive, Pol iota inh 10µM, Pol kappa inh-1 inconclusive | Pol iota confirm 42 | Pol kappa inh-2 12 | Pol eta inh-2 27
